Here are results for eight compounds from PubChem BioAssay (NCI).

What all share (experiment): NCI-60 one-dose screen, 48 h (100 = growth as untreated, 0 = no growth, -100 = all killed)
Holding throughout (conditions): 10 µM unless noted

In assay [1] the test system is SR leukemia.
The test system of assay [2] is RPMI-8226 leukemia.
Assay [3] deals with OVCAR-8 ovarian.
Assay [4] concerns OVCAR-5 ovarian.
Assay [5] deals with OVCAR-4 ovarian.
The test system of assay [6] is SK-OV-3 ovarian.
Assay [7] concerns IGROV1 ovarian.
Assay [8] concerns OVCAR-3 ovarian.
The test system of assay [9] is HS 578T breast.
Assay [10] concerns NCI/ADR-RES ovarian.
The subject of assay [11] is T-47D breast.
Assay [12] has as its system BT-549 breast.
The subject of assay [13] is MDA-MB-435 melanoma.
In assay [14] the test system is SW-620 colon.
Assay [15] concerns MCF7 breast.
For assay [16], the system named is HCT-116 colon.
Assay [17] deals with HCC-2998 colon.
Assay [18] has as its system KM12 colon.

The panel holds about 83,000 compounds, 20% with a hit somewhere; the sample as a whole holds those more often.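 Growth was measured after 48 h exposure to one concentration of compound in 96-well plates. Values under 10 count as active.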 Values without a mark were called inactive. Activity calls are given as the source filed them.

Consider `NC(N)=Nc1ccc(Nc2cccc(Nc3ccc(Cl)c(C(F)(F)F)c3)c2)cn1`, for which the growth is -31.7% (active) in [1]; 13% in assay [2]; 44.7% in assay [3]; 73.8% in [4]; 45.4% in assay [5]; 77.6% in [6]. Further, the growth is 33.4% in [7]; -30.7% (active) in assay [8]; 28.4% in [9]; 87.5% in assay [10]; 23.8% in assay [11]; 67.8% in assay [12]. Moreover, the growth was 30.4% in assay [13]; 5.81% (active) in [14]; 2.25% (active) in assay [15]; 16.1% in assay [16]; 9.32% (active) in assay [17]; -38.3% (active) in [18].
For the compound `COc1ccc(/C=C(\C#N)C(=O)N2c3ccccc3Sc3ccc(SC)cc32)cc1F`, the growth was 121% in assay [1]; 95.6% in [2]; 91.4% in [3]; 86.5% in [4]; 75.4% in assay [5]; 100% in assay [6]. Further, the growth was 91.1% in assay [7]; 93.4% in [8]; 85% in assay [9]; 92.7% in [10]; 70.9% in assay [11]; 104% in assay [12]. Further, the growth in assay [13] is 97.9%; in assay [14] it was 95.2%; in [15], 95.9%; in assay [16], 91.2%; in assay [17], 90.5%; in assay [18], 95.3%.
As to `NC(N)=Nc1ccc(Oc2cccc(Nc3ccc(Br)c(C(F)(F)F)c3)c2)cc1`, the growth in assay [1] was -43.5% (active); in assay [2], -44.1% (active); in assay [3] it was 51.2%; in assay [4] it was 40.3%; in [5], 39.8%; in [6], 67.4%. Further, the growth in [7] was 0.582% (active); in [8] it was 13.7%; in assay [9], 9.28% (active); in assay [10], 93.7%; in assay [11], 22.4%; in [12] it was 42.7%. The growth in [13] was 8.6% (active); in [14], -31% (active); in assay [15], -1.08% (active); in [16] it was -25% (active); in assay [17], -28.1% (active); in assay [18], -27.2% (active).
On to `COc1ccc(S(=O)(=O)NCCCNc2nccc(-c3[nH]c(-c4ccccc4)nc3-c3ccc(Cl)c(O)c3)n2)cc1`, for which the growth is 61.9% in assay [1]; 49.8% in assay [2]; 67% in [3]; 104% in [4]; 101% in assay [5]; 112% in assay [6]. The growth was 93.6% in assay [7]; 71.8% in assay [8]; 112% in assay [9]; 103% in [10]; 54.4% in [11]; 88.3% in assay [12]. Moreover, the growth in assay [13] was 36.9%; in assay [14], 107%; in [15], 73.2%; in assay [16] it was 57.8%; in assay [17], 112%; in assay [18], 77.6%.
Consider `COc1cc2c(cc1OC)C(Sc1ccc(F)cc1)c1c(nc(N)c(C#N)c1N)O2` (stereo not drawn), for which the growth in [1] was 0.989% (active); in [2] it was -28% (active); in assay [3] it was -15% (active); in assay [4] it was -88.2% (active); in assay [5], -66.1% (active); in assay [6], -21.6% (active). The growth was -85.7% (active) in [7]; -58.9% (active) in assay [8]; -4.38% (active) in [9]; -46.4% (active) in [10]; -28.1% (active) in assay [11]; 77.6% in assay [12]. Further, the growth in assay [13] was -52.9% (active); in assay [14], -16.7% (active); in assay [15], -88.3% (active); in assay [16], -74.2% (active); in assay [17], -86.1% (active); in assay [18], -62.9% (active).
`COc1ccc(/C=N/NC2=NC3C(S2)N(C)C(=O)N3C)cc1` (stereo not drawn): the growth in [1] was 6.64% (active); in assay [2], 10.5%; in assay [3] it was 35.6%; in [4] it was 50.4%; in [5] it was 75.6%; in assay [6], 28%. Moreover, the growth in assay [7] was 40.9%; in [8], -17.1% (active); in assay [9], 0.337% (active); in [10], 30.7%; in [11], 26.7%; in [12] it was 66%. The growth in assay [13] was -56.4% (active); in assay [14] it was 16.1%; in assay [15], 15.4%; in [16] it was 33.5%; in assay [18] it was 20.8%.
Take `NC(=O)c1c(NC(=O)c2ccccc2C(F)(F)F)sc2c1CCC(=O)C2`: the growth in assay [1] is 27.2%; in [2], -1.93% (active); in assay [3], 17.3%; in assay [4] it was 27%; in assay [5] it was 9.19% (active); in [6] it was 105%. Besides, the growth in assay [7] was 31.2%; in assay [8] it was 12.3%; in assay [9] it was 32.5%; in [10], 14.9%; in assay [11] it was 14.1%; in [12], 14.7%. In addition, the growth in [13] was 14.7%; in [14] it was 19%; in assay [15], 5.93% (active); in [16] it was 9.24% (active); in [17], 33.3%; in assay [18] it was 9.45% (active).
Consider `Cc1nc(-c2ccccc2O)ccc1C(=O)N=Nc1c(O)[nH]c2ccc(Br)cc12`, for which the growth is 101% in assay [1]; 87.9% in [2]; 97.9% in assay [3]; 101% in assay [4]; 102% in [5]; 97.7% in assay [6]. Also, the growth in assay [7] is 89.7%; in [8], 103%; in [9] it was 91.6%; in assay [10] it was 99.6%; in assay [11] it was 88.9%; in assay [12], 102%. The growth is 102% in assay [13]; 95.9% in [14]; 91% in assay [15]; 99.1% in [16]; 123% in assay [17]; 98.3% in assay [18].
